In PubChem BioAssay AID488862 (Broad Institute, 2010):
The campaign covered roughly 340,000 compounds. About 1,200 (0.35%) were called active. Shown is part of a subset that was picked to be rich in actives. Values without a mark were called inactive. No stated cut-off is given here; in the data, active means inhibition above about 52%; inactive means the rest.

Test: inhibition of PrP 5' UTR reporter expression (AID 488862); further: 0 = median of the neutral control wells
Settings: cell-based PrP 5' UTR mRNA reporter, plate reader; hits give high values; concentration not given here

SMILES | inhibition
CCCCNS(=O)(=O)CCNCc1ccccc1OC | 60.7% (active)
CC1O[C@@H](OC2C(O)C(C)O[C@H](OC(=O)[C@]34CCC(C)(C)C[C@H]3C3=CCC5[C@@]6(C)CC(O)C(O[C@@H]7OC(CO)C(O)[C@@H](O)[C@@H]7O)[C@@](C)(C(=O)O)C6CC[C@@]5(C)[C@]3(CO)CC4)C2O[C@H]2OC(C)[C@@H](O[C@@H]3OCC(O[C@@H]4OC(CO)C(O)[C@H](O)C4O)[C@@H](O)[C@@H]3O)[C@H](O)C2O)C(O)C(O)C1O (stereo partly drawn) | -19.6%
COCC(C)n1c(C)cc(C(=O)CSc2cc(C)c3ccccc3n2)c1C (stereo not drawn) | -11.2%
NS(=O)(=O)c1ccc(CNC(=O)c2ccc(Cl)cc2[N+](=O)[O-])cc1 | -4.62%
COc1cc(OC)cc(C(=O)N[C@H](C(=O)Nc2nc3ccccc3[nH]2)C(C)C)c1 | 67.8% (active)
O=S(=O)(c1ccc(Br)cc1)c1nc(-c2ccccc2)oc1N1CCOCC1 | -6.56%
c1c2c(cc3sc(N4CCCCC4)nc13)OCCO2 | 76.1% (active)
Nc1ccc([N+](=O)[O-])cc1 | 3.7%
COc1cc(SC)ccc1C(=O)N(Cc1ccccc1)c1ccccc1 | -4.63%
Cc1cccc([C@H]2[C@@H]3C=CC[C@@H](C)[C@@H]3C(=O)N2Cc2ccccc2)c1 | -11.5%
COc1ccc(OC)c(NC(=O)c2sc3nc(C)cc(C)c3c2N)c1 | -9.33%
CCCC(=O)n1nc(NCc2ccc(OC)cc2)nc1NCc1ccc(OC)cc1 | -14.7%
COCCNc1cc(-c2ccccc2)nc2cc(-c3cccc(F)c3)nn12 | 59.6% (active)
O=C(NC(=S)Nc1ccc(Cl)cc1Cl)C1CC1 | -42.6%
Cc1ccc(-c2cc(N)on2)cc1 | -33%
O=[N+]([O-])c1ccc(C=NN=Cc2ccc([N+](=O)[O-])cc2)cc1 | -32.5%
CCCNC(=O)C1CC(=O)N(c2ccc(OCC(=O)Nc3cccc(C)c3C)cc2)C1 (stereo not drawn) | -2.71%
CN(C)C(=S)N=c1ssc(=S)n1Cc1ccco1 | 13.6%
Cc1cccc([C@@H]2[C@@H]3C(=O)N(Cc4ccccc4)C(=O)[C@@H]3[C@]3(C)C(=O)N(c4ccc(Br)cc4)C(=O)N23)c1 | -3.38%
CC(C)(C)c1ccc(Oc2ccc(N)cc2)cc1 | 64.6% (active)
O=C(COc1cc(Cl)c(Cl)cc1Cl)NCCc1ccccn1 | -11.6%
CCCc1ccc(OCC(O)CN2CCN(CCO)CC2)cc1 (stereo not drawn) | -4.25%
COc1ccc(S(=O)(=O)Nc2ccc3oc(C)c(C(C)=O)c3c2)cc1 | -20.1%
